The supplement of paper PMC11732987, “Enantioselective OTUD7B fragment discovery through chemoproteomics screening and high-throughput optimisation” (Communications Chemistry, 2025)

What was measured:
Assay in all cases: log2 ratio of Biotin-Ahx-Ub-VS probe labelling (fragment/DMSO); higher = less target engagement (more negative = stronger competition), active = hit call of the paper (q ≤ 0.05, log2 ratio ≤ -1)
Settings in all cases: compound concentration: 200 uM; treatment time: 3 h
[1] = biological target: T1, ALG13 (UniProt Q9NP73)
T1 sequence (whole entry): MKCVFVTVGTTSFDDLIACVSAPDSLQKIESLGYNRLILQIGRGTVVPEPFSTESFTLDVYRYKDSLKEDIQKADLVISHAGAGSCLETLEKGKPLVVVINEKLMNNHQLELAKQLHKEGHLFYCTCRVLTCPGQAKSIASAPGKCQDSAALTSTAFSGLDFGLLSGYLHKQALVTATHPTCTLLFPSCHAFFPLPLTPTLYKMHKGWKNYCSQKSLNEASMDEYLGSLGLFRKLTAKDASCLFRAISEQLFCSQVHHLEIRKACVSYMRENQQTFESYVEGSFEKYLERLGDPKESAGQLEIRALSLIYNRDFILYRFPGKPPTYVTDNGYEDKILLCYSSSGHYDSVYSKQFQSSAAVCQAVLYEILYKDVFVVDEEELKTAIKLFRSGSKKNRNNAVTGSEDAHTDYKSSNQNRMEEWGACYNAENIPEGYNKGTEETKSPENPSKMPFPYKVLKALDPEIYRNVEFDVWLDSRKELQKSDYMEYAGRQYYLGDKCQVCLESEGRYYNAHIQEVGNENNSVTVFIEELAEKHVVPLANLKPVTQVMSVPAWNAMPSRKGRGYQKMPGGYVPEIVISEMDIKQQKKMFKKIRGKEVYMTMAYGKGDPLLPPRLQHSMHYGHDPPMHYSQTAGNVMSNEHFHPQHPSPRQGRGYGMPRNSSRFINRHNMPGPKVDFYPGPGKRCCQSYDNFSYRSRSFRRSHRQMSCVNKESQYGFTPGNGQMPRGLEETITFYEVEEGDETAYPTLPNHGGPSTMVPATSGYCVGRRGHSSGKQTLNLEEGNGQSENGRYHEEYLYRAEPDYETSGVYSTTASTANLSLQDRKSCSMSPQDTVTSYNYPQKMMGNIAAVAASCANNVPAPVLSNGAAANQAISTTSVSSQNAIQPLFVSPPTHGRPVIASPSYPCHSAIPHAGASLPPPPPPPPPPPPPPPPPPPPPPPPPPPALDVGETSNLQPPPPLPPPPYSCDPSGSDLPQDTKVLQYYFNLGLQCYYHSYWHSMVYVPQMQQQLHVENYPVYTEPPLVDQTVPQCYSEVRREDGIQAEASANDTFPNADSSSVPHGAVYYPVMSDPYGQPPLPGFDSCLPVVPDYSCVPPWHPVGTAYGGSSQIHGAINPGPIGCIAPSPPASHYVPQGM
Outline: (§1)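 HEK293T lysate (495 µg per sample, in Tris/CHAPS/IGEPAL buffer with protease inhibitors) was exposed in triplicate for 3 h to fragment at 200 µM or to vehicle, then to Biotin-Ahx-Ub-VS at 0.5 µM final for 1 h. Labelled DUBs were enriched on NeutrAvidin, digested with LysC and trypsin, and analysed by diaPASEF LC-MS/MS. Spectronaut label-free quantities were normalised to the global median, and values are average log2 ratios of fragment over vehicle from an unpaired t-test. Only proteins with ≥2 unique peptides were used.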

[2] = biological target: ATXN3 (UniProt P54252)
ATXN3, sequence (P54252 whole entry): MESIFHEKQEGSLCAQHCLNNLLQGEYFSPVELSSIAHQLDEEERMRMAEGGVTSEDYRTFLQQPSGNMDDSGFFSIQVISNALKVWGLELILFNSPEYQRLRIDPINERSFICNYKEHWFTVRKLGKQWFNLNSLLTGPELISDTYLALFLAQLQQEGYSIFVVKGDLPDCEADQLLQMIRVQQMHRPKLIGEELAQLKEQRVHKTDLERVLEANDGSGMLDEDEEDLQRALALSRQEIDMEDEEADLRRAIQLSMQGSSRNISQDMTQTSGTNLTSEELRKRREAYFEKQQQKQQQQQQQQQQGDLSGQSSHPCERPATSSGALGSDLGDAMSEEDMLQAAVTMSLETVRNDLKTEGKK
Outline: as §1

[3] = biological target: T2, BAP1 (UniProt Q92560)
T2 sequence (whole entry): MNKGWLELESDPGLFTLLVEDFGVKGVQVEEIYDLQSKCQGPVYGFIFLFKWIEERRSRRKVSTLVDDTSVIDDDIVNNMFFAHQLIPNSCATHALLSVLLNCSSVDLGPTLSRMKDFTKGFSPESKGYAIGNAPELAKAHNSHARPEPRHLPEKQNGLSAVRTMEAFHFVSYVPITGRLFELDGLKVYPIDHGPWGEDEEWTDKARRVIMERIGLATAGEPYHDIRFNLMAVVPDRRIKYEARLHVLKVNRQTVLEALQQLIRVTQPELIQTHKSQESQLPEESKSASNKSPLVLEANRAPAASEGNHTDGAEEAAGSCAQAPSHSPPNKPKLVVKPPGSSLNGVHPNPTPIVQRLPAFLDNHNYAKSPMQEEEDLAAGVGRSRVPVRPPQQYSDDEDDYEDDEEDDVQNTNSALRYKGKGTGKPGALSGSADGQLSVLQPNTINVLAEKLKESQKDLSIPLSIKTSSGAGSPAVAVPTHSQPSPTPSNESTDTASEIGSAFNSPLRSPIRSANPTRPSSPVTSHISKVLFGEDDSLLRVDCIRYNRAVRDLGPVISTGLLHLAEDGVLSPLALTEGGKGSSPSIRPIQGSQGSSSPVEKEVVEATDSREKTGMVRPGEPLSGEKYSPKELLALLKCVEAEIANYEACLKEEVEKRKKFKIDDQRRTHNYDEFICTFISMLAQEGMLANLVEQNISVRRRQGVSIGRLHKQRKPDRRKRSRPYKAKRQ
Outline: as §1

[4] = biological target: EIF3F (UniProt O00303)
EIF3F, sequence (O00303 whole entry): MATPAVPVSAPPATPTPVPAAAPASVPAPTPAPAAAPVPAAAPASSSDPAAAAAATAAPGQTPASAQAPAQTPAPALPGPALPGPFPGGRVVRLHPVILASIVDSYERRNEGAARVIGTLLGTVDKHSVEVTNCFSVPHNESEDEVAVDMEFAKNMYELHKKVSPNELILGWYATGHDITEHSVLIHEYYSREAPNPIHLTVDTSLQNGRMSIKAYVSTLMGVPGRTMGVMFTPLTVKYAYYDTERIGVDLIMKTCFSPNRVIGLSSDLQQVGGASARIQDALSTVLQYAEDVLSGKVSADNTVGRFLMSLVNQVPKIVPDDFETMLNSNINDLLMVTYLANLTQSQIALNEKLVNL
Outline: as §1

[5] = biological target: EIF3H (UniProt O15372)
EIF3H, sequence (O15372 whole entry): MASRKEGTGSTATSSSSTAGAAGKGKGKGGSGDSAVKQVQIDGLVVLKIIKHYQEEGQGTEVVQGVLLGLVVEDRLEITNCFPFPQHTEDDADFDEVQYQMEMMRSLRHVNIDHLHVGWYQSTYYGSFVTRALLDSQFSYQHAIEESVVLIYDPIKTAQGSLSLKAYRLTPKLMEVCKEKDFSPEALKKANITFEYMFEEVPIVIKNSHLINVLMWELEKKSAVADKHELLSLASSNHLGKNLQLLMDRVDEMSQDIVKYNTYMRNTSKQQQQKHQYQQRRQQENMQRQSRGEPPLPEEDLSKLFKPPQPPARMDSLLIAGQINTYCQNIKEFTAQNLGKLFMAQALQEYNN
Outline: as §1

[6] = biological target: T3, FAM105A (UniProt Q9NUU6)
T3 sequence (whole entry): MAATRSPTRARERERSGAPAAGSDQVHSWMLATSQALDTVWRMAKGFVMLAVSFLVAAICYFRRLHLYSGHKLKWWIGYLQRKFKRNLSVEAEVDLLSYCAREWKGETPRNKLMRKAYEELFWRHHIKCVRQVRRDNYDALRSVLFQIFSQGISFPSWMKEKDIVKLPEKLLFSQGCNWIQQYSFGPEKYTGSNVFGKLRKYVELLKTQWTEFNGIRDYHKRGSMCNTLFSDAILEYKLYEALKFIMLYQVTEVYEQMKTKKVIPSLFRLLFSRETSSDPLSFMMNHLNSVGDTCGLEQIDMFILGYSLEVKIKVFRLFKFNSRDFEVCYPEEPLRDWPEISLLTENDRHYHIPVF
Outline: as §1

[7] = biological target: OTUB1 (UniProt Q96FW1)
OTUB1, sequence (Q96FW1 whole entry): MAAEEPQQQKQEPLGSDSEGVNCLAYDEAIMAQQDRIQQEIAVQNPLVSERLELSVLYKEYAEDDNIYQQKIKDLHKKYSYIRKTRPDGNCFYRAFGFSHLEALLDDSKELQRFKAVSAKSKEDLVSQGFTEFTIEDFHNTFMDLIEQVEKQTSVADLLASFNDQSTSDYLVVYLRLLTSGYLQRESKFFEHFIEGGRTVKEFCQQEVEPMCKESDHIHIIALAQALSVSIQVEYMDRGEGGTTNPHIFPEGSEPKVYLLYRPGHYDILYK
Outline: as §1

[8] = biological target: T4, OTUD4 (UniProt Q01804)
T4 sequence (whole entry): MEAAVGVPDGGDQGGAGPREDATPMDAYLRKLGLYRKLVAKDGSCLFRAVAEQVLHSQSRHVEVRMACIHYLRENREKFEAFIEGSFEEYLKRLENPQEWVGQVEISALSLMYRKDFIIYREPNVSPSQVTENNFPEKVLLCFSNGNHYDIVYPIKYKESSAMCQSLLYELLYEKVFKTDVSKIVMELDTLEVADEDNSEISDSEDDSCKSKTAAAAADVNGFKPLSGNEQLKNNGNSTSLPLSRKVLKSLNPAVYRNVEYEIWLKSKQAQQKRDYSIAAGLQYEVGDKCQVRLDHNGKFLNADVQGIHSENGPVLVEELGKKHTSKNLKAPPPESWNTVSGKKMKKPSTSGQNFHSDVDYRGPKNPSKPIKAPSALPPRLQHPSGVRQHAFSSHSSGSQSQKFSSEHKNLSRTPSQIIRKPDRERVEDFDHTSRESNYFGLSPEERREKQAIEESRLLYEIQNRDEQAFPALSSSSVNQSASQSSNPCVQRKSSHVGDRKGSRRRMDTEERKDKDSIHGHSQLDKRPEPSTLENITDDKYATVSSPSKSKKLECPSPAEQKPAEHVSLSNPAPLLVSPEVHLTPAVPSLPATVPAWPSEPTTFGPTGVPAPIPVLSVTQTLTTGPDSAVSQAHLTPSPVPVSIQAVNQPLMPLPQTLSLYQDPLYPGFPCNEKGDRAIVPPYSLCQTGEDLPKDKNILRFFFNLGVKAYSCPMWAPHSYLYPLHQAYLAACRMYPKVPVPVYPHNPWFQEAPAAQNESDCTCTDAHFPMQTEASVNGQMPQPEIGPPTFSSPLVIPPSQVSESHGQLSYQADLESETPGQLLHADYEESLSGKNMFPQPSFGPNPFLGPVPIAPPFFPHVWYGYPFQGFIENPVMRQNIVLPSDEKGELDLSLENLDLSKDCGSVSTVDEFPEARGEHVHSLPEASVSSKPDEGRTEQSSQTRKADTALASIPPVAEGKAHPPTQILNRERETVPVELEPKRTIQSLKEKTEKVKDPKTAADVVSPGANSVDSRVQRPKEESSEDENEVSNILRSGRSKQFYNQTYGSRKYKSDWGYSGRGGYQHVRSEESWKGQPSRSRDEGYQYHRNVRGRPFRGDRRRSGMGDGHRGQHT
Outline: as §1

[9] = biological target: T5, OTUD5 (UniProt Q96G74)
T5 sequence (whole entry): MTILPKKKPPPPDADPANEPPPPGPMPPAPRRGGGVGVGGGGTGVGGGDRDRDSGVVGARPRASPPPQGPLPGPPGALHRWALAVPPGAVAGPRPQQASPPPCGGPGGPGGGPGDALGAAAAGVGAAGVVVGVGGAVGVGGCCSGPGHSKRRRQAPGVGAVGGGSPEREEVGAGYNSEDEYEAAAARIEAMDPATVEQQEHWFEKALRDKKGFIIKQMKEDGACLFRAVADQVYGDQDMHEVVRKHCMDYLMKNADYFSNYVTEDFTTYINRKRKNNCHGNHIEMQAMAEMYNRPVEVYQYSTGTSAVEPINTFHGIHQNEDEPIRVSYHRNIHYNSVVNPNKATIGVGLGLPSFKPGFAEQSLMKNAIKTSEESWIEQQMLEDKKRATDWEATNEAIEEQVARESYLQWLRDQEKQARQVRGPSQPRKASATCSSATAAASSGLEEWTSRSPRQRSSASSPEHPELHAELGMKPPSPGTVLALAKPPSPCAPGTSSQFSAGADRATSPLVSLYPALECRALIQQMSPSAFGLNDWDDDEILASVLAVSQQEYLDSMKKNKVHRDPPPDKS
Outline: as §1

Measured: log2 ratio of Biotin-Ahx-Ub-VS probe labelling

O=C(CCl)Nc1ccccc1C(F)(F)F
active: [3] -2.61
inactive: [1] 0.259 | [2] -0.449 | [4] -0.519 | [5] 0.185 | [6] 0.257 | [7] -0.144 | [8] -0.356 | [9] -0.489
